Assay results as given in PubChem BioAssay AID489018 (Southern Research Specialized Biocontainment Screening …, 2010).
Among all 2,300 compounds or so, about 350 (15%) were called active. No rule for the calls is given here. A selection follows. Entries with a potency or affinity are not part of this list.

Experiment: HepG2 cell cytotoxicity, dose response, cytotoxicity control for non-replicating M. tuberculosis project (AID 489018);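 also: HepG2 human liver cells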
Conditions: series mostly up to 20 µM

Row | SMILES | outcome
1 | O=C(OCc1nnc(-c2ccccc2)o1)c1ccc(Br)o1 | inactive
2 | Cc1ccccc1-n1c(C)cc(/C=N/NC(=O)c2ccncc2)c1C | inactive
3 | CC(C)Cn1c([N+](=O)[O-])nc2c1c(=O)[nH]c(=O)n2C | inactive
4 | CN1CCC(O)(c2cccs2)C(C(=O)c2cccs2)C1 (stereo not given) | inactive
5 | COc1ccc(C(C#N)=C2C=CC(=NO)C=C2)cc1 | inactive
6 | CC/C(=C\C=C\[C@@H]1C=C[C@@H]2CCC[C@H]2[C@@H]1C(=O)c1ccc[nH]1)[C@@H]1O[C@@H]([C@@H](C)C(=O)O)CC[C@@H]1C | inactive
7 | CCOc1cc(-c2sc(Nc3cc(C)ccc3OC)n[n+]2-c2ccccc2)ccc1OC | inactive
8 | O=C(COc1ccc(Br)cc1)Nc1ccc([N+](=O)[O-])cn1 | inactive
9 | CC(=O)Nc1ccc(NC(=O)c2cc([N+](=O)[O-])cc([N+](=O)[O-])c2)cc1 | inactive
10 | O=C1/C(=C/C=C/c2ccccc2)Oc2c1ccc(O)c2CN1CCN(CCO)CC1 | inactive
11 | CC(Oc1ccc2ccccc2c1)C(=O)NNC(=S)NC(=O)c1ccco1 (stereo not given) | inactive
12 | CCCOc1ccc(C(=O)NNC(=S)NC(=O)c2cccs2)cc1 | inactive
13 | CCCOC(=O)c1ccc(NC(=O)c2ccc(Br)o2)cc1 | inactive
14 | Cc1cc(C)nc(-n2nc(C)cc2Nc2ccccc2)n1 | inactive
15 | CCCc1cc(=O)n2[nH]c(C)c(-c3ccccc3)c2n1 | inactive
16 | Clc1cccc(-c2ccc(CNCc3ccccn3)o2)c1 | inactive
17 | COc1cc(N=c2ssnc2Cl)cc(OC)c1OC | inactive
18 | CCN(CC)c1ccc(-c2sc(Nc3ccccc3)n[n+]2-c2ccc(F)cc2)cc1 | inactive
19 | Cc1nn(-c2ccccc2)nc1C(=O)c1c(C)[nH]n(-c2ccccc2)c1=O | inactive
20 | O=C(Nc1ncc(Cc2ccccc2Cl)s1)C1=NCCN1 | inactive
21 | O=C(NC1CCCCC1)c1nc2c(nnn2Cc2ccccc2Cl)c(=O)[nH]1 | inactive
22 | CCOC(=O)N1CCC(N2CCCC(C(=O)c3ccc4cc(OC)ccc4c3)C2)CC1 (stereo not given) | inactive
23 | CNC(C)C#Cc1ccc2oc3cc(C)c(C)cc3c(=O)c2c1 (stereo not given) | inactive

Row | SMILES | outcome
24 | CCCCOC(=O)c1ccc(NC(=O)c2nn(C)cc2Br)cc1 | inactive
25 | O=S1(=O)N=C(N/N=C/C=C/c2ccccc2)c2ccccc21 | inactive
26 | Cc1ccc(/C=C2\SC(=S)N(C3CCS(=O)(=O)C3)C2=O)o1 (stereo not given) | inactive
27 | CC(C)c1nnc(NC(=O)c2c(O)c3cccc4c3n(c2=O)CCC4)s1 | inactive
28 | O=C(NNC(=O)c1ccccc1F)c1ccc(-c2ccc(Cl)cc2)o1 | inactive
29 | COC(=O)c1cn(NC(=O)c2cnccn2)c(=O)c2ccccc12 | inactive
30 | CCOC(=O)c1cc(-c2c(Cl)cccc2Cl)no1 | inactive
31 | Cn1cnc([N+](=O)[O-])c1Sc1ccc([N+](=O)[O-])cc1 | inactive
32 | Fc1ccc(-c2ccc(CNCc3ccccn3)o2)cc1Cl | inactive
33 | Clc1ccc(-c2ccc(CNCc3ccccn3)o2)cc1 | inactive
34 | CCOC(=O)c1cc(COc2cc(Cl)cc(Cl)c2)on1 | inactive
35 | Cc1cccc(OCC(=O)NNC(=O)c2cc3ccccc3oc2=O)c1 | inactive
36 | O=C(COc1ccc2ccccc2c1)N/N=C/c1ccccn1 | inactive
37 | Cc1cc(C)n2[nH]c(=O)c(N=Nc3cccc(Cl)c3)c2n1 | inactive
38 | CN=C1S/C(=C\c2ccc(OCC(=O)OC)c(OC)c2)C(=O)N1C | inactive
39 | COc1cccc(OCCNC(=O)c2cc([N+](=O)[O-])cc([N+](=O)[O-])c2)c1 | inactive
40 | Cc1n[nH]c(C)c1CCOc1ccc(C(C)C)cc1 | inactive
41 | CC(C)c1ccc(OCC(=O)NNC(=O)c2cnccn2)cc1 | inactive
42 | O=C(COC(=O)c1ccc(O)cc1O)c1ccc2c(c1)OCO2 | inactive
43 | O=C1Nc2ccccc2/C1=C/C(=O)c1cccs1 | inactive
44 | O=C(NN=C(Cc1ccccc1)Cc1ccccc1)c1ccncc1 | inactive
45 | CCCCCn1c(=O)c2ccccc2n2c(CCl)nnc12 | inactive
46 | CC(C)(C)Nc1nc(NC(C)(C)C)nc(-n2ccnc2)n1 | inactive

Row | SMILES | outcome
47 | CN1/C(=C\C(=O)COC(=O)C2COc3ccccc3O2)C(C)(C)c2ccccc21 (stereo not given) | inactive
48 | Cc1cccc(-c2nnc3sc(-c4ccccc4C)nn23)c1 | inactive
49 | Cc1cc(C)cc(OC(=O)CCN2C(=O)c3ccccc3C2=O)c1 | inactive
50 | CCOc1ccc(Nc2cc(C)nc(-n3nc(C)cc3C)n2)cc1 | inactive
51 | Cc1cc(N2CCC(C)CC2)nc(-n2nc(C)cc2C)n1 | inactive
52 | COc1ccc(/C=N/Nc2cc(C)nc(-n3nc(C)cc3C)n2)c(OC)c1 | inactive
53 | Cc1cc(N2CCN(c3ccccc3)CC2)nc(-n2nc(C)cc2C)n1 | inactive
54 | Cc1ccc(NC(=O)ON=C2CCCC2)cc1 | inactive
55 | Cc1cc(NC(=O)C2CCCCC2)n(-c2nc3ccccc3[nH]2)n1 | inactive
56 | O=C(OCn1nnc2ccccc2c1=O)c1cccs1 | inactive
57 | COc1cc(/C=N/NC(=O)c2ccncc2)ccc1OC(=O)c1cccc(F)c1 | inactive
58 | O=C(NCCCN1CCOCC1)c1c(O)c2cc(Br)cc(Br)c2[nH]c1=O | inactive
59 | CC(C)Cc1nnc(NC(=O)CCS(=O)(=O)c2ccc(Cl)cc2)s1 | inactive
60 | C=CCNc1nnc(Sc2ncccc2[N+](=O)[O-])s1 | inactive
61 | Cc1cccc(OC(=O)c2sc3ncn(C)c(=O)c3c2C)c1 | inactive
62 | COc1cccc(N2C(=O)NC(=O)/C(=C/c3ccc([N+](=O)[O-])s3)C2=O)c1 | inactive
63 | CCCc1nnc(NC(=O)c2cc3ccccc3oc2=O)s1 | inactive
64 | CCc1ccc(OCC(=O)Nc2ccncc2)c(Br)c1 | inactive
65 | O=C(CCS(=O)(=O)c1ccccc1)Nc1nnc(-c2ccco2)o1 | inactive
66 | CCOc1ccc(C(=O)Nc2nnc(C3=COCCO3)o2)cc1 | inactive
67 | CC(C)(C)c1ccc(C(=O)Nc2nnc(C3=COCCO3)o2)cc1 | inactive
68 | O=C(Nc1nnc(C2=COCCO2)o1)c1ccc(Cc2ccccc2)cc1 | inactive
69 | Cc1ccsc1C(=O)OCC(=O)Nc1nnc(-c2ccccc2)o1 | inactive

Row | SMILES | outcome
70 | Cc1ccccc1C(=O)Nc1nnc(-c2ccco2)o1 | inactive
71 | Cc1cc(C(=O)COc2cccc3cccnc23)c(C)n1C | inactive
72 | CN(O)/C=c1/ccc2c(n1)C(=O)C=CC=2 | inactive
73 | Cc1ccc(-c2cc(C(F)F)nc(S(C)(=O)=O)n2)cc1 | inactive
74 | CN1C(=O)NC(=O)/C(=C/c2ccc([N+](=O)[O-])s2)C1=O | inactive
75 | CC1Cc2cc(/C=C3/SC(=S)NC3=O)ccc2O1 (stereo not given) | inactive
76 | COc1ccc(S(=O)(=O)N(C(C)=O)c2ccc(OC(C)=O)c3ccccc23)cc1[N+](=O)[O-] | inactive
77 | Cc1ccccc1Nc1c(-c2ccccn2)nc2ccccn12 | inactive
78 | O=C(CCN1CCOCC1)c1ccc(Br)cc1 | inactive
79 | O=c1[nH]c(O)c(/C=C2/C=CC(c3cc(Cl)ccc3Cl)=N2)c(=O)[nH]1 | inactive
80 | CCOC(=O)Cc1cc(=O)n2[nH]cc(-c3ccc(Cl)cc3)c2n1 | inactive
81 | CCOC(=O)C1(O)CC(C)=NN1C(=O)c1cccc(Br)c1 (stereo not given) | inactive
82 | CN(C)CCOc1nc(-c2ccccc2)nc2c1oc1ccccc12 | inactive
83 | COc1ccc(CN2C(=O)/C(=C/c3ccncc3)SC2=S)cc1 | inactive
84 | Cc1ccccc1OCC(=O)OCC(=O)c1ccc[nH]1 | inactive
85 | Cc1cc(CC(C)C)n(-c2nc3ccccc3c(=O)n2OCC(N)=O)n1 | inactive
86 | O=C1/C(=C/c2ccccn2)COc2ccccc21 | inactive
87 | Cc1ccc(OCC(=O)OCc2c(C)noc2C)cc1C | inactive
88 | COc1cc(N=c2ssnc2Cl)cc(OC)c1 | inactive
89 | COc1cc(OC)nc(-n2ncc(Br)c(Br)c2=O)n1 | inactive
90 | Cc1ccc(NC(=O)COCC(=O)Nc2ccc(C)cc2)cc1 | inactive
91 | Cc1ccc(OCC(=O)Nc2ccc([N+](=O)[O-])cc2)cc1 | inactive
92 | CC(=O)OCCN(C)c1cc(SC(C)C)c2nonc2c1[N+](=O)[O-] | inactive

Row | SMILES | outcome
93 | CC(=O)OCCNc1cc(SCc2ccco2)c2nonc2c1[N+](=O)[O-] | inactive
94 | Cc1cccc(Cc2cnc(NC(=O)C3=NCCN3)s2)c1 | inactive
95 | S=C1SCN(Cc2cccnc2)CN1Cc1ccccc1 | inactive
96 | O=C1N(c2ccc3c(c2)OCCO3)C(c2ccccc2)C1(F)F (stereo not given) | inactive
97 | COc1ccc(CNC(=O)c2cc3cccc(O)c3oc2=N)cc1 | inactive
98 | Clc1ccc(CN2C3=NCCCN3c3ccccc32)cc1 | inactive
99 | COc1ccccc1NC(=O)C(=O)/C=C(\O)c1ccccc1 | inactive
100 | COc1ccc(NC(=O)c2ccc(-c3ccc([N+](=O)[O-])cc3)o2)cc1OC | inactive
101 | O=C(Nc1nnc(C2=COCCO2)o1)c1ccc(F)cc1 | inactive
102 | Cc1nnc(NC(=O)c2ccc3ccccc3c2)o1 | inactive
103 | CCCCCCOC(=O)C(C#N)c1nc2ccccc2nc1N1CCN(CC)CC1 (stereo not given) | inactive
104 | CCCNC(=O)NC(=O)COc1ccc(-c2ccc(C#N)cc2)cc1 | inactive
105 | Cc1cccc(OC(=O)c2ccc3nccnc3c2)c1 | inactive
106 | O=C1CC(=O)CC(c2ccccc2)C1 | inactive
107 | CCOC(=O)CN1NC2(CCCC(C)C2)NC1=S (stereo not given) | inactive
108 | CCOC(=O)COc1ccc2c(=O)c(-c3ccccc3)coc2c1 | inactive
109 | O=C(N/N=C/c1ccc(OC(=O)c2cccs2)cc1)c1ccccn1 | inactive
110 | CN(/N=C/c1ccc([N+](=O)[O-])o1)c1ccccc1 | inactive
111 | O=c1oc(-c2ccccc2[N+](=O)[O-])nc2ccccc12 | inactive
112 | Nc1nc2ccccc2n1CCOc1ccc(Br)cc1 | inactive
113 | Cc1c(C(=O)NNC(=O)c2csc(N3CCOCC3)n2)oc2ccccc12 | inactive
114 | O=C(N/N=C/C=C/c1cccc([N+](=O)[O-])c1)c1ccncc1 | inactive
115 | O=C(Nc1nccs1)c1cc2cc(Cl)ccc2oc1=O | inactive
